Results taken from PubChem BioAssay (NCI).
About 79,000 compounds went through this panel and 15% of them were active in at least one assay; those are over-represented in the sample as a whole. Values without a mark were called inactive. Activity calls are given as the source filed them. Rule as the data show it: active = growth inhibition above about 70%; inactive = the rest.

Assays:
[1] = NCI Yeast Anticancer Drug Screen. Data for the rad50 strain (AID 155);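 also: 0% = growth of vehicle-only cultures of the same strain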; conditions: S. cerevisiae rad50 strain growth inhibition; at 50.0 µM; stronger effect = higher value
How it was run: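 Yeast carrying a defined DNA repair defect were exposed to test compounds, and growth was compared with vehicle-treated controls to give percent inhibition.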

[2] = NCI Yeast Anticancer Drug Screen. Data for the mec2-1 strain (AID 157); conditions: S. cerevisiae mec2-1 strain, at 50.0 µM, stronger effect = higher value
How it was run: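 Each compound was tested on mec2-1 yeast, a strain altered in DNA damage repair or cell cycle control. Growth inhibition is reported relative to vehicle.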

[3] = NCI Yeast Anticancer Drug Screen. Data for the sgs1 mgt1 strain (AID 161);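 also: 0% = growth of cultures given vehicle only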; conditions: S. cerevisiae sgs1 mgt1 strain, at 50.0 µM, stronger effect = higher value
How it was run: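 Read-out: growth inhibition vs vehicle controls. Cells: mutant yeast strain deficient in DNA damage repair.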

[4] = NCI Yeast Anticancer Drug Screen. Data for the cln2 rad14 strain (AID 165);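 also: 0% = growth equal to vehicle treated cultures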; conditions: S. cerevisiae cln2 rad14 strain, at 50.0 µM, stronger effect = higher value
How it was run: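 Test compounds were added to cln2 rad14 yeast cultures; inhibition of growth was then determined by comparison with vehicle treatment.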

[5] = NCI Yeast Anticancer Drug Screen. Data for the bub3 strain (AID 167); conditions: S. cerevisiae bub3 mutant strain, at 50.0 µM, stronger effect = higher value
How it was run: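 Compounds were applied to a genetically altered yeast strain carrying a cell-cycle control defect. Growth inhibition was scored against vehicle-treated controls.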

[6] = NCI Yeast Anticancer Drug Screen. Data for the mlh1 rad18 strain (AID 175); conditions: S. cerevisiae mlh1 rad18 strain growth inhibition; at 50.0 µM; stronger effect = higher value
How it was run: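 Inhibition values reflect reduced growth of mutant yeast versus vehicle-treated controls following compound exposure; the mutations affect DNA damage repair.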

Row | Structure (SMILES) | growth inhibition [1] | growth inhibition [2] | growth inhibition [3] | growth inhibition [4] | growth inhibition [5] | growth inhibition [6]
1 | N#Cc1ccc(Cl)cc1 | 9.65% | -21.7% | 6.25% | -2.6% | -4.7% | 7.9%
2 | C(=NCCN=CC1CCCC[N-]1)C1CCCC[N-]1.[Cu+2].[O-][Cl+3]([O-])([O-])O (configuration not stated) | 79.8% (active) | 71% (active) | 44.5% | 90% (active) | 69.5% | 82.7% (active)
3 | O=C1CCCN1CC#CCN1CCCC1 | -13.8% | -20.9% | 16.9% | 3.3% | 8.55% | 6.2%
4 | c1ccc2c(c1)c1ccccc1c1n[se]nc21 | -4.7% | -1.5% | 2.75% | -6.25% | 7.55% | 11.9%
5 | CCC1(CCSC#N)C(=O)NC(=O)NC1=O | -7.55% | -8.6% | 11.2% | -14.9% | -3.3% | 3.85%
6 | CCC(C)(C)C(=O)Nc1cccc(OC(=O)NC)c1 | 2.1% | -9.1% | 9.85% | -3.35% | 13.2% | -16.9%
7 | CC1=CC(=Nc2ccc(N(CCCl)CCCl)cc2)C=C(C)C1=O | 3.2% | -16.6% | 12.2% | 13.8% | 8.15% | 37.1%
8 | O=C(c1ccccc1)c1ccc2n[se]nc2c1 | -32.4% | 10.2% | 18.2% | 4.65% | 17.1% | 25.5%
9 | [Cl][Co][Br].[NH-]CC[NH-].[NH-]CC[NH-] | -12.7% | 3.95% | 13.9% | -42.1% | 36.4% | 21.2%
10 | CN1C2CCC1CC1(C2)SCCS1 | 2.5% | 3.85% | 3.1% | 6.2% | 6.85% | 4.45%
11 | O=C1NC2(CCCC2)C(=O)N1CCCN(CCCl)CCCl | 2.75% | 12.9% | 25.1% | -37.3% | 7.35% | 3.2%
12 | C[N+]1([O-])C2CCC1CC(O)C2 (configuration not stated) | 4.1% | 7.55% | 1.45% | 16.2% | -2.5% | 17.4%
13 | CC1(C)O[C@]2(C)CC[C@@H]1[C@@H](O)[C@@H]2N1CCCC1 | 1.75% | -8.6% | -6.75% | -33.4% | -6.75% | 0.15%
14 | C=CC(Cl)OC(=O)C(C)O (configuration not stated) | 16.5% | 20.2% | 15.2% | 11.3% | 1.55% | 6.4%
15 | NNN1CCN(N)CC1 | 11.1% | -12.2% | 6.35% | -8.35% | 17.1% | 4.35%
16 | N#CNC(N)=S | -13.8% | -10.3% | -10.3% | -8.7% | -14.3% | -8.35%
17 | COc1ccc(CCF)cc1 | -4.95% | 4% | -0.7% | -9.85% | 4.4% | -3.85%
18 | CC(C)CCC1C(=O)N(C)C(=O)N(C)C1=O | -9% | -6.55% | 3.15% | -0.5% | 0.55% | 2.05%
19 | FC(F)(F)c1ccc(Cl)c(NC2=NCCCS2)c1 | -7.85% | -0.35% | 2.15% | 2.05% | 0.4% | -3.6%
20 | CCCCOCN(CCc1ccccc1)COCCCC | 15.7% | 5.8% | 24.2% | 19.2% | 10.2% | 25.6%
21 | CC(=O)[O][Sn]([CH2]C1CCCC1)([CH2]C1CCCC1)[CH2]C1CCCC1 | 99.3% (active) | 99.3% (active) | 99.4% (active) | 98.9% (active) | 99% (active) | 99.1% (active)

Row | Structure (SMILES) | growth inhibition [1] | growth inhibition [2] | growth inhibition [3] | growth inhibition [4] | growth inhibition [5] | growth inhibition [6]
22 | CCC1CCC2CCCC(C)N12 (configuration not stated) | 9.05% | 4.25% | -3.2% | 1.5% | 8.2% | 7.75%
23 | O=NNc1cncc(Cl)n1 | -11.2% | -3.5% | -5.35% | -17.9% | -0.4% | -6.05%
24 | CC(C)(O)/C=C/C(=O)[C@](C)(O)[C@H]1[C@H](O)C[C@@]2(C)[C@@H]3CC=C4[C@@H](C[C@H](O)C(=O)C4(C)C)[C@]3(C)C(=O)C[C@]12C | 8.3% | -14.6% | -6.7% | 0.55% | -12.8% | 1.8%
25 | CCC1NCCc2cc(OC)c(O)cc21 (configuration not stated) | -5.9% | 0.35% | -6.25% | 1.4% | 1.85% | -11.4%
26 | CN(C)CCNC(=O)c1cccc(COC(=O)N(CCCl)CCCl)c1[N+](=O)[O-] | 9.55% | -2.4% | 15.8% | 10.1% | -9.45% | 9.7%
27 | CC(=O)c1ccc(Br)cc1 | 2% | -5.5% | -0.65% | 8.7% | 5.75% | 1%
28 | CNCCc1cccs1 | -27.6% | -6.4% | 1.25% | -29.1% | 6.15% | 4.7%
29 | NNC(=O)c1ccccc1 | -1.8% | -2.05% | -11.8% | -36% | -1.25% | -19%
30 | CC(C)(C)C(=O)CP(=O)(O)O (tested in a mixture with another compound) | 24.1% | -4.45% | 1.5% | 14.7% | 10.2% | 15.3%
31 | COc1ccccc1[As](=O)(O)c1ccccc1 | -6.45% | -0.85% | -1.45% | -47.6% | -11% | 5.25%
32 | [CH3][Sn]([Cl])([Cl])[c]1ccccc1 | -22.9% | 2.05% | 8.7% | -18.5% | -12.8% | 1.6%
33 | O=C(c1ccccc1)N1CC(Cl)CN(C(=O)c2ccccc2)CC(Cl)C1 (configuration not stated) | 21.4% | 26% | 37.8% | 14.8% | 16.3% | 25.6%
34 | CCCCC(C(=O)NN)P(=O)(OCC)OCC (configuration not stated) | -0.9% | -5.2% | 15.8% | -14.7% | -1.95% | 0.95%
35 | Cc1csc2sc3ccccc3[n+]12 | 5.75% | -6.85% | -0.5% | -5.8% | -11.9% | -34.1%
36 | CN(C)C(=O)c1nnsc1NN=O | 32% | 33.7% | -35.1% | 8.35% | -14.4% | 9.35%
37 | COc1cc2c(c(OC)c1OC)CC1c3c(cc4c(c3-2)OCO4)CCN1C (configuration not stated) | -5.85% | -31.5% | -18.1% | 13.7% | 2.1% | -17.3%
38 | NC(c1ccccc1)C(O)c1ccc(O)cc1 (configuration not stated) | 19.4% | 12.3% | 10.1% | -10.6% | 1.05% | -8.35%
39 | COc1ccc2c(c1OC(C)=O)-c1cc(OC(C)=O)cc3c1C(C2)NCC3 (configuration not stated) | 11.7% | -4% | -5.7% | 6.65% | 1.9% | 4.4%
40 | CC1CC[Si](C)(C)CC12C(=O)NC(=O)NC2=O (configuration not stated) | 6.65% | 1.95% | 19.6% | -0.05% | 10.1% | -7.05%
41 | CN(C)C(=O)N(CCCl)N=O | 5.1% | -4.2% | 1.45% | 2.55% | 13.1% | 20.8%
42 | N#CCc1ccccc1.N#CCc1ccccc1.[C-]#[O+].[C-]#[O+].[C-]#[O+].[C-]#[O+].[W] | -10.9% | -16.2% | -7.1% | -33.2% | -5.05% | -11.3%
